Source: PubChem BioAssay (NCI)
The panel holds about 83,000 compounds, 20% with a hit somewhere; the sample as a whole holds those more often.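 Treatment: one concentration, 48 hours, 96-well format. Scoring: percent growth, with anything below 10 considered active.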 Unmarked numbers belong to inactive results. The source made the active and inactive calls.

What was measured:
Test in all cases: NCI-60 one-dose screen, 48 h (100 = growth as untreated, 0 = no growth, -100 = all killed)
Settings in all cases: 10 µM unless noted
[1] = system: DU-145 prostate
[2] = system: K-562 leukemia
[3] = system: MALME-3M melanoma
[4] = system: MDA-MB-231 breast
[5] = system: RXF 393 renal
[6] = system: SF-268 CNS
[7] = system: SF-295 CNS
[8] = system: SF-539 CNS
[9] = system: UACC-257 melanoma
[10] = system: M14 melanoma
[11] = system: HCT-15 colon
[12] = system: HT29 colon
[13] = system: SNB-75 CNS
[14] = system: SNB-19 CNS
[15] = system: U251 CNS
[16] = system: PC-3 prostate
[17] = system: SK-MEL-5 melanoma
[18] = system: UACC-62 melanoma
[19] = system: LOX IMVI melanoma
[20] = system: SK-MEL-28 melanoma

SMILES	growth [1]	growth [2]	growth [3]	growth [4]	growth [5]	growth [6]	growth [7]	growth [8]	growth [9]	growth [10]	growth [11]	growth [12]	growth [13]	growth [14]	growth [15]	growth [16]	growth [17]	growth [18]	growth [19]	growth [20]
O=C(Nc1ccc(-n2ccc3c(NC(=O)c4ccccc4)nccc32)cc1)Nc1cccc(C(F)(F)F)c1	31.8%	21.2%	73.4%	63.7%	10.3%	51.8%	37.1%	44.8%	68.8%	43.7%	19.7%	-0.934% (active)	74.3%	65.8%	32.3%	13.6%	53.6%	78.6%	26.6%	60.3%
COc1ccc2c(c1)O/C(=C/c1ccc(OCC(=O)Nc3ccc(S(N)(=O)=O)cc3)cc1)C2=O	101%	85.7%	111%	94.7%	97.2%	94.8%	106%	97.7%	102%	102%	93.7%	102%	89.8%	92.1%	97.7%	91%	94.3%	88%	101%	108%
COc1cc2c(cc1OCCCCC(=O)Nc1ccc(-c3nc4ccccc4s3)cc1)N=C[C@@H]1CCCN1C2=O	3.12% (active)	-17.6% (active)	-80.2% (active)	14.7%	-83% (active)	7.56% (active)	18.3%	-46.6% (active)	-47.1% (active)	-59.3% (active)	10.6%	-9.12% (active)	-67.7% (active)	14.1%	7.5% (active)	-4.92% (active)	-99.3% (active)	-70.9% (active)	1.99% (active)	-44% (active)
Cn1c2ccccc2c2ssc(=S)c21	116%	82.9%	81.9%	99.9%	108%	103%	97.3%	97.5%	98.8%	89.3%	92.1%	110%	99.3%	100%	96.2%	101%	89.8%	95.8%	91.9%	108%
Cc1c(C(C)(C)C)cc(C(C)(C)C)c2c1CN(C)CO2	112%	99.4%	95.5%	110%	122%	103%	103%	103%	99.5%	118%	108%	105%	102%	112%	109%	110%	127%	114%	106%	102%
O=S(=O)(CCN1CCOCC1)Nc1cncc(-c2ccc3ncnc(Nc4ccc(F)c(Cl)c4)c3c2)c1	65.3%	96.5%	57.7%	67.9%	84.6%	63.5%	82.1%	75.1%	87.6%	73.3%	84.6%	73.6%	56.3%	61%	68.9%	53.2%	95.4%	77.5%	56.6%	81.7%
CC(=O)N[C@@H](CNC(=O)c1cc(NC(=O)c2cc(NC(=O)c3cc(NC(=O)c4nccn4C)cn3C)cn2C)cn1C)CC(=O)Nc1cn(C)c(C(=O)Nc2cc(C(=O)Nc3cc(C(=O)Nc4cc(C(=O)NCCCN(C)CCCNC(=O)c5cccc(C(=O)O)c5)n(C)c4)n(C)c3)n(C)c2)n1	53.3%	105%	122%	113%	97.6%	95.9%	47.8%	107%	113%	89.9%	103%	67.6%	107%	86.3%	64%	88.6%	96.6%	59.1%	80.7%	107%
Cc1ccc(-c2nc3c(N=Nc4ccc(S(N)(=O)=O)cc4)c(N)nn3c(N)c2C#N)cc1	34.6%	20.3%	48.5%	40.1%	27.9%	34.5%	49.2%	30.7%	72.3%	46.4%	82.5%	35.8%	49%	58%	31.8%	32.4%	-52.2% (active)	52.9%	22.5%	52.8%
CC(C)CCC[C@@H](C)[C@H]1CC[C@H]2[C@@H]3CC=C4N(c5ccccc5)C(=O)CC[C@]4(C)[C@H]3CC[C@]12C	103%	103%	97.8%	111%	103%	99.3%	99%	101%	105%	96.1%	96.4%	90.3%	93.6%	109%	101%	80.4%	99.1%	98.9%	98%	106%
Cc1cc(-c2ccccc2)nc2ccccc12	112%	91.8%	99.4%	94.3%	94.6%	94.7%	97.6%	98.2%	99.9%	96.6%	97.5%	113%	86.9%	101%	97.4%	99.8%	95%	95.7%	98.5%	114%
O=S(=O)(O)c1ccc(F)cc1	103%	85%	90.7%	112%	116%	93.2%	96.1%	102%	111%	98.1%	104%	96.5%	101%	114%	109%	106%	105%	107%	98.9%	111%
O[C@@H]1CCO[C@H](c2ccc3ccccc3c2)C1	102%	98.3%	96.7%	104%	97%	96.2%	102%	98.9%	98.5%	101%	85.9%	100%	97.2%	101%	96.7%	95.5%	102%	100%	102%	111%
CCOC(=O)n1cnc2c(Cl)ncnc21	106%	106%	113%	101%	104%	111%	101%	93.6%	86.4%	101%	112%	106%	93.9%	86.4%	101%	113%	95.8%	104%	88.6%	121%
CS(=O)(=O)Nc1cccc(-c2ccc3ncnc(Nc4cncc(Cl)c4)c3c2)c1	38.6%	16.9%	40.3%	1.39% (active)	19.8%	42.4%	-17.7% (active)	2.94% (active)	49.7%	16.8%	16%	5.04% (active)	19.8%	51.4%	23.8%	19.8%	35.6%	29%	11%	43.7%
O=c1cc(Cl)[nH]c(=O)[nH]1	107%	104%	112%	111%	101%	101%	101%	105%	89.1%	97.6%	107%	83.6%	100%	107%	97.5%	98.4%	101%	86.3%	101%	105%
COc1ccc(-c2nn(-c3ccc(NC(=O)Nc4cc(C(F)(F)F)cc(C(F)(F)F)c4)cc3)cc2-c2ccncc2)cc1Cl	30.4%	17.2%	11.4%	8.03% (active)	-26.2% (active)	21.8%	4% (active)	24.6%	13.6%	20.6%	9.81% (active)	11.7%	34.4%	31.5%	11.8%	3.33% (active)	9.61% (active)	15.6%	15%	30.1%
CC/C(=C(\CC)c1ccc(OCCN(CC)CC)cc1)c1ccc(OCCN(CC)CC)cc1	73.9%	12.7%	-42.8% (active)	5.07% (active)	-4.27% (active)	55.2%	-13.9% (active)	-35% (active)	-51.8% (active)	-0.0375% (active)	6.7% (active)	-0.437% (active)	39.1%	62.5%	24.6%	29%	-96.4% (active)	10.9%	-5.77% (active)	-40.5% (active)
O=C(/C=C/c1ccccc1)Oc1ccc(/C=C/c2cc(OC(=O)/C=C/c3ccccc3)cc(OC(=O)/C=C/c3ccccc3)c2)cc1	104%	94.8%	91.2%	104%	114%	99.5%	101%	91.8%	81.7%	100%	103%	90.1%	80.5%	96.2%	94.9%	87.5%	107%	103%	98.4%	107%
CCOC(=O)c1noc2c1CCc1cn(Cc3cc(OC)cc(OC)c3)cc1-2	104%	102%	107%	117%	113%	96.8%	95.3%	98.8%	101%	101%	96.4%	75.4%	95.8%	113%	110%	92.8%	101%	103%	95.5%	105%
O=C(Nc1ccc(-n2ccc3c(NC(=O)c4ccccc4)nccc32)cc1)c1cccc(C(F)(F)F)c1	45.2%	15.3%	44.3%	51.4%	-8.11% (active)	26.9%	11.3%	16.8%	44.4%	27.6%	14.1%	2.7% (active)	43.9%	37.4%	17.7%	40.4%	16.5%	35.4%	6.29% (active)	48.1%
COc1ccc(NC(=O)COCCOCCNC[C@@H]2C(=O)O[C@H]3[C@H]2CC/C(COC(=O)OC/C2=C/CC[C@@]4(C)O[C@H]4[C@H]4OC(=O)[C@@H](CN(C)C)[C@@H]4CC2)=C\CC[C@@]2(C)O[C@@H]32)c(O)c1C(N)=O	57%	5.46% (active)	-21.1% (active)	21.8%	-40.5% (active)	91.5%	105%	46.4%	40.5%	53.9%	17.1%	14%	84.1%	94.1%	80.8%	80.2%	85.7%	43%	35.1%	-6.54% (active)
O=[N+]([O-])c1cccc(C(c2ccccc2)c2ccccc2)c1	110%	73.7%	97%	83.1%	102%	99.8%	76.7%	101%	102%	97%	95.3%	79.8%	86.4%	97.3%	90.9%	70.4%	101%	86.7%	87.3%	107%
OC[C@@H](O)C(O[C@@H]1O[C@H](CO)[C@H](O)[C@H](O)[C@H]1O)[C@H](O)[C@@H](O)CO (stereo not given in full)	111%	104%	97.6%	97.3%	108%	109%	96.1%	101%	106%	99.9%	98.2%	103%	98.6%	107%	97.6%	86.6%	106%	99.1%	98.8%	110%
COc1ccc(C(=O)NC(=O)Nc2ccc3c(c2)NC(=O)/C3=C\c2[nH]c(C)c(CCC(=O)O)c2C)c(F)c1	42.7%	23.9%	40.6%	71.5%	21.1%	35%	42.7%	-5.86% (active)	14.1%	33.2%	39.6%	55.6%	44.2%	27%	0.371% (active)	30.2%	25.2%	25.7%	26.9%	31.1%
COc1ccc(-c2nn(-c3ccc(NC(=O)Nc4ccc(Cl)c(Cl)c4)cc3)cc2-c2ccncc2)cc1Cl	28.6%	11.6%	16%	0.693% (active)	-55.7% (active)	31.1%	1.08% (active)	15.7%	11.9%	6.66% (active)	7.56% (active)	6.65% (active)	46.8%	34.4%	0.654% (active)	11.3%	-27.5% (active)	9.56% (active)	-0.494% (active)	28.4%
COc1ccc(-c2nnc(NC(=O)CN3CCN(c4cc5c(cc4F)c(=O)c(C(=O)O)cn5C4CC4)CC3)s2)cc1OC	113%	89.9%	98.9%	102%	105%	97.7%	103%	96.8%	98%	97.7%	103%	95.8%	90.8%	96.2%	99.7%	95.6%	99.1%	91.9%	74.3%	107%
CCCCOc1c(N)cc(Cl)cc1C(=O)OCCN(CC)CC	116%	83.9%	102%	101%	125%	98.6%	101%	104%	78.3%	107%	111%	74.8%	101%	101%	90.1%	80.9%	102%	96.7%	103%	114%
C#CCn1c(-c2cc(OC)c(OC)cc2Br)nc(-c2ccccc2)c1-c1ccccc1	63.9%	15.1%	29.3%	45.7%	41.3%	70%	21.6%	62.7%	59.2%	16.1%	29.7%	9% (active)	43.1%	55%	45.4%	25.2%	12.4%	40%	34.9%	69.8%
COc1cccc(/C=N/C(=S)NC2(C)C3CCC(C3)C2(C)C)c1O (stereo not given)	105%	79.4%	89.8%	96.2%	99%	94.7%	86.1%	95.3%	87%	64.8%	32.5%	101%	90.8%	82.9%	48.7%	65.9%	88.6%	94.5%	70.8%	102%
CCOC(=O)c1noc2c1CCc1c-2cn(Cc2ccc(OC)cc2)c1-c1cc(OC)c(OC)c(OC)c1	24.5%	7.62% (active)	76.9%	-1.46% (active)	11.7%	41.5%	21.2%	-10.4% (active)	54.3%	3.01% (active)	23.5%	4.06% (active)	14%	24.4%	18.4%	25.3%	16.9%	22.4%	42.3%	58.1%
